Compound activity: PubChem, National Center for Advancing Translational Sciences (NCATS)
Hits are enriched below; roughly 19% of the tested compounds scored in any of these assays.
HT1080-NT tox: kills 2HG-producing HT-1080-NT fibrosarcoma cells | HT-1080-NT fibrosarcoma viability, CellTiter-Glo ATP luminescence, 48 h | 360,000 compounds, 1.6% hits | AID 686970 | Potency, µM (top dose mostly 46.1 µM), for inactives: top-dose activity, negative = less viability, usual class: cytotoxic;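 also: NT is the 2HG producing partner of a matched IDH1 knockdown line; potency is read from the fitted curve at half-maximal effect; 0% = DMSO-treated cells and -100% = media-only wells without cells; nearly all actives have a fitted effect of over 55% in size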
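Fibrosarcoma NT cells, 750 per well in 5% FBS RPMI, were exposed to compound for 48 hours. Viability: CellTiter-Glo luminescence.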
HT1080 IDH1KD tx: HT-1080 IDH1 knockdown cell toxicity (counter line); HT-1080 IDH1 knockdown viability, ATP luminescence, 48 h; Potency, µM (highest dose often 46.1 µM), inactives show top-dose activity, negative = toxicity, actives largely listed as cytotoxic; 360,000 compounds, 2% hits; AID 686971;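 also: potency is read from the fitted curve at half-maximal effect; 0% = DMSO wells and -100% = cell-free medium wells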
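Cytotoxicity counter-line: IDH1KD HT-1080, 48 h, CellTiter-Glo. Curves classed by r2, magnitude and activity.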
TDP1 cell CPT: DT40-hTDP1 cell growth loss with CPT; Potency, µM (series often up to 46.2 µM), without a hit: at the top dose activity change, negative = growth inhibition, hits mostly inhibitors; chicken DT40 Tdp1-/-;hTDP1 cells + 20 nM CPT, ATP luminescence, 48 h; 420,000 compounds, 12% hits; AID 686979; also: potency is read from the fitted curve at half-maximal effect; nearly all actives have a fitted effect of over 55% in size
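Chicken DT40 Tdp1-/- cells stably complemented with human TDP1 were seeded at 400 cells/well in medium containing 20 nM camptothecin, exposed to pin-transferred compounds, and grown at 37 °C for at least 48 hr. Viability was read as ATP luminescence.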
IL1B secr inh: blocks inflammasome-driven IL-1 beta release; THP-1 LPS/ATP IL-1B secretion, AlphaLISA, 16 h; hits give low values; activity change, % at 57.5 µM; 360,000 compounds, 4.7% hits; AID 743279; in the data active = activity change below about -50%; inconclusive = mostly about -30% to -49%
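THP-1 cells pretreated 1 hr with compounds (up to 57.5 uM final), then stimulated with LPS (250 ng/mL final) plus ATP (1.25 mM final); secreted IL-1B measured by AlphaLISA after 16 hr, decreased signal indicating inhibition.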
uPA generation: inhibitors of cell surface uPA generation; cell surface uPA generation assay, qHTS; 330,000 compounds, 0.31% hits; Potency, µM (top dose mostly 38.3 µM), for the others: at the top dose activity change, negative = inhibition, hits mostly inhibitors; AID 540303; active = well fitted inhibition curve with a large enough effect; inconclusive = small, poorly fitted or top-dose-only effect; inactive = no such curve, though single readings can be large or run the other way; tested in mouse RAW 264.7 cells; also: potency is read from the fitted curve at half-maximal effect; nearly all actives have a fitted effect of over 55% in size
TDP1 cell noCPT: qHTS for Inhibitors of human tyrosyl-DNA phosphodiesterase 1 (TDP1): qHTS in cells in absence of CPT; DT40 Tdp1-/- hTDP1 cells, no CPT, ATP luminescence, 48 h; Potency, µM (doses to about 46.2 µM), without a hit: top-dose activity change, negative = growth inhibition, actives largely listed as inhibitors; 420,000 compounds, 15% hits; also: potency is read from the fitted curve at half-maximal effect; nearly all actives have a fitted effect of over 55% in size
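A cellular qHTS used chicken DT40 cells lacking endogenous Tdp1 but carrying stably transfected human TDP1. Compounds were applied without camptothecin, and cell growth kinetics were judged by ATP-dependent luminescence after ≥48 hr.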
Active calls of the source: *; ? = inconclusive; . = not tested or not shown; ! = a repeat was not active; [ ] = remark or other dose. Unless noted, calls follow the shape of the dose curve; as a rule, active = well fitted curve in the direction sought with a large enough effect; inconclusive = small, poorly fitted or top-dose-only effect, or another doubt; inactive = no such curve, though single readings can be large; an effect the other way counts as inactive or inconclusive. Unless noted, % is scaled to controls: 0 for no effect and ±100 for the full control effect.

SMILES	HT1080-NT tox	HT1080 IDH1KD tx	TDP1 cell CPT	IL1B secr inh	uPA generation	TDP1 cell noCPT
O=C1CCN(CCc2ccccc2)CCN1[C@H](COc1ccccc1)c1ccccc1	-3%	-10%	15µM*	-3	-4%	14µM*
COc1cccc(OCC(O)CN2CCC(CN3C(=O)c4cccc5cccc(c45)C3=O)CC2)c1 (configuration not stated)	18µM*	23µM*	8.2µM*	-97*	-10%	7.3µM*
CCC(=O)Nc1c(C)nn(-c2ccc(C)c(C)c2)c1C	9%	4%	-5%	10	0%	-4%
CCNC(=O)c1ccccc1NC(=O)C1CC(=O)N(C(C)C)C1 (configuration not stated)	0%	1%	7%	0	?	11%
c1ccc(COC(CN2CCCCCC2)CN2CCCCCC2)cc1	-5%	-7%	10µM*	-19	?	21µM*
Cc1cc(C(=O)COC(=O)c2ccc3c(c2)NC(=O)CS3)c(C)n1CC1CCCO1 (configuration not stated)	7%	-12%	?	5	-7%	16µM*
Cc1cccc(-n2c(C)nc3c(cnn3-c3ccc(F)cc3)c2=O)c1	-15%	-17%	18µM*	?	-3%	9.2µM*
COc1ccc(NC(=O)CSc2nccn2Cc2ccc(F)cc2)cc1	-1%	-3%	?	22	-2%	-29%
O=C(CNc1ccccc1)Nc1cccc2ccccc12	-4%	-1%	4%	-17	3%	-27%
COc1ccc(CNC(=O)COC(=O)c2c(-c3c(F)cccc3Cl)noc2C)cc1OC	-6%	4%	?	-8	.	?
CCN1C(=O)[C@H]2[C@@H](c3ccc(-c4ccc(F)cc4)c(OC)c3)N3CCCC[C@@]3(C(=O)OC)[C@H]2C1=O	-29%	-14%	23µM*	-74*	-21%	16µM*
Cc1ccc(C(c2sc3nc(-c4ccco4)nn3c2O)N2CCC3(CC2)OCCO3)cc1 (configuration not stated)	.	.	-1%	.	.	7%
COc1ccc(C(O)c2ncc(-c3cccc(C(F)(F)F)c3)[nH]2)cc1F (configuration not stated)	-11%	-24%	16µM*	-25	.	?
Cc1ccnc(SCC(=O)NC2CC2)n1	0%	18%	-8%	22	1%	3%
Cc1ccc(/C=C2\SC(=S)N(CCCC(=O)NNC(=O)c3ccccc3O)C2=O)cc1	-1%	-3%	?	0	10%	18µM*
CCC1CN(C(=O)N2CCC(C(=O)NCc3ccco3)CC2)c2cc(C)ccc2O1 (configuration not stated)	-1%	-11%	?	0	-3%	18µM*!
COC(=O)c1c(-c2ccccc2)oc2c1C(OCCO)CCC2 (configuration not stated)	17%	11%	-22%	24	.	?
CN1CCN(C(=S)Nc2ccccc2Cl)CC1	-2%	1%	-26%	-16	-5%	?
O=C(O)c1[nH]c(-c2ccccc2)c2c1C(=O)N(C1CC1)C2=O	23%	6%	-25%	28	.	?
Cc1cc(C)c2nc(NC(=O)c3ccc(OCC4CCCO4)cc3)sc2c1 (configuration not stated)	0%	?	?	-16	14%	21µM*
COc1ccc(Cl)cc1NC(=O)CCS(=O)(=O)c1nc(-c2cccs2)cc(C(F)(F)F)n1	.	.	4.6µM*	.	.	3.3µM*
COc1ccc2nc(NC(=O)c3ccccc3F)sc2c1	-10%	-13%	-24%	8	10µM*	?
CN1CCN(C(=O)c2cc3nc(-c4ccco4)cc(C(F)(F)F)n3n2)CC1	1%	-4%	9%	0	2%	-26%
CCOC(=O)c1[nH]c(C)c(CCC(=O)N2CCN(c3ccc(Cl)cc3)CC2)c1C	.	.	?	.	.	23µM*
COc1ccc(S(=O)(=O)/N=C2/NC(=O)/C(=C/c3ccco3)S2)cc1	7%	0%	-22%	0	-1%	-22%
SMILES	HT1080-NT tox	HT1080 IDH1KD tx	TDP1 cell CPT	IL1B secr inh	uPA generation	TDP1 cell noCPT
O=C1c2cccc3cccc(c23)C(=O)N1CC1CCN(S(=O)(=O)c2ccccc2)CC1	16%	-1%	28%	31	-1%	2%
COc1ccccc1CNC(=O)CCc1c(C)nc2cc(-c3ccc(Cl)cc3)nn2c1C	.	.	-24%	.	.	-17%
CCC(C)[C@H](NC(=O)N1CCN(c2cccc(C(F)(F)F)c2)CC1)C(=O)OC (some centres not stated)	-7%	-1%	15µM*	-1	.	21µM*
Cc1ccccc1OCCC(=O)NNC(=O)c1ccccc1F	11%	14%	4%	0	43%	-17%
O=C(N/N=C/c1ccc(Cl)c([N+](=O)[O-])c1)c1cc(-c2ccccc2)nc2ccccc12	-1%	9%	6.5µM*	61	7%	7.3µM*
CC(=C/c1ccc(C(C)C)cc1)/C=N/NC(=O)Cn1nnnc1N	3%	-5%	-14%	.	1%	-28%
COc1c(C)cc(C(O)c2ncc(-c3ccc4ccccc4c3)[nH]2)cc1C (configuration not stated)	?	?	?	0	.	?
Cc1ccc(CC(=O)Nc2nc3c(s2)CCCC3)cc1	?	?	?	4	-2%	?
CCOC(=O)c1c(NC(=O)COC(=O)c2cc(OC)c(OC)cc2[N+](=O)[O-])sc(C)c1C	3%	-1%	-22%	22	-1%	?
CCCS(=O)(=O)NC(=O)C1(C)CCCN(C(=O)COc2ccccc2)C1 (configuration not stated)	19%	2%	-1%	-15	.	7%
Nc1nnc(SCc2nc3scc(-c4ccccc4)c3c(=O)[nH]2)s1	2%	13%	23µM*	16	12%	18µM*
CC(C)C(=O)Nc1ccc2nc(SCC(=O)N3CCc4ccccc43)sc2c1	.	.	10µM*	.	.	4.1µM*
CCCn1nc(C(=O)NNC(=O)CSC(C)C(=O)Nc2cc(C)on2)c2ccccc2c1=O (configuration not stated)	-3%	-24%	-6%	-4	-3%	-22%
COc1cc(Cl)cc(/C=N/NC(N)=O)c1O	10%	-7%	-3%	-3	7%	-13%
COc1cccc(N2CCN(C(=O)c3ccc(CS(=O)Cc4ccc(Cl)cc4)o3)CC2)c1 (configuration not stated)	-9%	-3%	?	-24	1%	18µM*
